Data from PubChem BioAssay (EPA / NIEHS).
Inconclusive results are not listed. The source made the active and inactive calls. How the source made its calls: active means hit-call score of the fitted dose curve at least 0.9, where 1 is the maximum; inconclusive means response in the unintended direction; inactive means score below 0.9.

How the values were obtained:
[1] = ACEA_AR_agonist_AUC_viability: ACEA Biosciences xCELLigence Real-Time Cell Analysis on Androgen Receptor Agonism for Viability (AID 2283775);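 on AC50: viability read 80 hours after compound addition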
Procedure, shortened: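 Real-time impedance tracking of 22Rv1 growth, readings every 5 min for 5 h then hourly; area-under-curve viability endpoint at 80 hours, relative to DMSO. Compounds at eight concentrations, 1:4 steps, top 100 uM, n = 2.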

[2] = ACEA_AR_antagonist_AUC_viability: ACEA Biosciences xCELLigence Real-Time Cell Analysis on Androgen Receptor Antagonism for Viability (AID 2283776);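 further: 22Rv1 human prostate cancer cells growing on impedance electrode plates; hits lower the growth signal relative to DMSO meaning cytotoxicity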
Procedure, shortened: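 Impedance read-out (RT-CES): area under growth curve at 80 h post-dose, loss of signal scored vs DMSO baseline. 22Rv1 cells; 8-pt 1:4 series, top 100 uM final, ≤0.5% DMSO; biological duplicate.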

[3] = ACEA_ER_AUC_viability: ACEA Biosciences xCELLigence Real-Time Cell Analysis on Estrogen Receptor Agonism for Viability (AID 2283782);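 further: continuous compound exposure with impedance area under curve over 80 h; hit means loss of impedance signal meaning reduced cell growth or viability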
Procedure, shortened: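 T-47D; phenol red-free RPMI1640 + 10% CS-FBS; 8 conc., 1:4 serial, max 100 uM final, ≤0.5% DMSO; n = 2; continuous exposure; impedance monitored to 80 h post-dose; AUC vs DMSO.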

[4] = STM_H9_NormalizedViability: Cytotoxicity Assessment at 120 hours in the Stemina devTOX quickPredict H9 human embryonic stem cell (hESC)-based Assay (AID 2283784)
Procedure, shortened: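 Pluripotent H9 hESCs were exposed, with chemical and media replaced every 24 h. Viability was read by CellTiter-Fluor fluorescence, background-corrected and normalized to the 0.1% DMSO neutral control per plate. Loss of signal was fitted.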

AR (gene 367) = AR (gene 367) (UniProt P10275); assay: ACEA_AR_antagonist_80hr: ACEA Biosciences xCELLigence Real-Time Cell Analysis on Androgen Receptor Antagonism for Proliferation (AID 2283787);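 further: 22Rv1 human prostate cancer cells with growth followed by electrical impedance; hits lower the impedance growth signal relative to DMSO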
Chain of AR (gene 367) (P10275 whole entry, looked up): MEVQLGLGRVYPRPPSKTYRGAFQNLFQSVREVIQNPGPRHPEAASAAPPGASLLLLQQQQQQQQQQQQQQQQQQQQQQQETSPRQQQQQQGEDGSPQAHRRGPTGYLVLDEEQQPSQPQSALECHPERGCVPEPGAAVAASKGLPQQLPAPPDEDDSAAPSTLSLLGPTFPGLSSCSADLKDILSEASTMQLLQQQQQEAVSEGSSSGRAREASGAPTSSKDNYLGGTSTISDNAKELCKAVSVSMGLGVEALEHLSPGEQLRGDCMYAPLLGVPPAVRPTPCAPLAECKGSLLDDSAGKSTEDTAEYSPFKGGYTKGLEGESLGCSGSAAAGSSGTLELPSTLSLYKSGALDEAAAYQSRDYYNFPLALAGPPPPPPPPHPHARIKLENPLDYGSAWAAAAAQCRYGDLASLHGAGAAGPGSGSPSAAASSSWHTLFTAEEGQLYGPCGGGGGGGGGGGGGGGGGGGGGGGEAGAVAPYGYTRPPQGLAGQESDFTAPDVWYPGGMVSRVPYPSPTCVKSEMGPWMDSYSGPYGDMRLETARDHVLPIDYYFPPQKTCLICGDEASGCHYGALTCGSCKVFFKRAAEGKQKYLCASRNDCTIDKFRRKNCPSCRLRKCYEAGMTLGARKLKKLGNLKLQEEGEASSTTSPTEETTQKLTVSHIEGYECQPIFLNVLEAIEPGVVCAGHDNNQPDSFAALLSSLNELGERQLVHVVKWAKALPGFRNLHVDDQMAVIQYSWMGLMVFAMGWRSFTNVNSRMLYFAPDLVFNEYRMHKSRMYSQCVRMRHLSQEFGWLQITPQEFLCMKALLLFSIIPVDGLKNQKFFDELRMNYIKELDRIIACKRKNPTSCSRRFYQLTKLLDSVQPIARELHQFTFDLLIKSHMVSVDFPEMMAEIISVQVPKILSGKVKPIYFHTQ
Procedure, shortened: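 Growth-kinetic antagonist readout in 22Rv1 cells, taken 80 h after continuous compound exposure. Activity fitted as signal loss relative to DMSO negative control.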

For `COc1cccc2c1C(=O)c1c(O)c3c(c(O)c1C2=O)C[C@@](O)(C(=O)CO)C[C@@H]3O[C@H]1C[C@H](N)[C@H](O)[C@H](C)O1`, the AC50 [1] was 0.0985 µM (active), the AC50 [2] was 0.0588 µM (active) and the outcome [3] was “inactive”.

For `C[Si]1(C)O[Si](C)(C)O[Si](C)(C)O[Si](C)(C)O1`, the outcome [1] was “inactive” and the outcome [2] was “inactive”.

For `NC(=O)Cn1c(=O)cc(CCN2CCN(c3nccc4sccc34)CC2)c2ccc(F)cc21`, the outcome [1] was “inactive” and the AC50 [2] was 12.1 µM (active).

With `NCCO` the outcome [1] was “inactive” and the outcome [2] was “inactive”.

In the case of `CC(=O)C(C)=CC1C(C)=CCCC1(C)C` (configuration not stated), the outcome [1] is reported as “inactive” and the AC50 [2] is reported as 9.92 µM (active).

For `CN1CCCC1=O`, the outcome [1] was “inactive” and the outcome [2] was “inactive”.

With `CC1(C)NC(=O)NC1=O` the outcome [1] was “inactive” and the outcome [2] was “inactive”.

With `Cc1nc(C)nc(N2C[C@@H](C)N(c3ccnc([C@@H](C)O)n3)[C@@H](C)C2)n1` the outcome [1] was “inactive” and the outcome [2] was “inactive”.

In the case of `Cc1nc(-c2ccc3c(c2)CCN(CCC2CCC(NC(=O)/C=C/c4ccc(F)cc4)CC2)CC3)no1` (configuration not stated), the outcome [1] is reported as “inactive”, the AC50 [2] is reported as 16.8 µM (active) and the outcome [3] is reported as “inactive”. The outcome [4] was “inactive” and the AC50 (AR (gene 367)) was 23.2 µM (active).

With `CCCCC(CC)COC(=O)CC(C(=O)OCC(CC)CCCC)S(=O)(=O)O` (configuration not stated) the AC50 [1] was 88.4 µM (active), the AC50 [2] was 85.2 µM (active) and the AC50 [3] was 67.3 µM (active). The outcome [4] was “inactive”.

With `CCCCc1ccc2c(n1)[C@@H](c1ccc(OC)cc1C[C@H](C)C(=O)O)[C@H](C(=O)O)[C@H]2c1ccc2c(c1)OCO2` the outcome [1] was “inactive”, the AC50 [2] was 19.9 µM (active) and the outcome [4] was “inactive”.

With `Cc1ccc(C)c(O)c1C` the outcome [1] was “inactive”, the outcome [2] was “inactive” and the outcome [3] was “inactive”. The outcome (AR (gene 367)) was “inactive”.

For `COc1ccc2c(c1)c(CC(=O)O)c(C)n2C(=O)c1ccc(Cl)cc1`, the AC50 [1] was 37 µM (active), the AC50 [2] was 25.4 µM (active) and the AC50 [4] was 78.1 µM (active). For the same compound, the AC50 (AR (gene 367)) was 34.1 µM (active).
